Experiment [1] is described as follows: antimalarial activity against Dd2 strain (AID 2302;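 active = growth inhibition above 50% at the single 2 µM test dose, taken to imply half-maximal potency below 2 µM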;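 note: 0% = DMSO untreated growth and 100% = chloroquine plus artemisinin killed control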). The note with it: P. falciparum Dd2 in RBCs, LDH growth readout, 72 h; at 2 µM; stronger effect = higher value.
The nature of experiment [2]: HepG2 cytotoxicity, primary screen, cytotoxicity control for P. falciparum antimalarial project, cell-based, ATP luminescence (AID 2303;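 active = inhibition above 50%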;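 note: 0% = DMSO wells and 100% = digitonin-killed cells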). The note with it: HepG2 viability, 24-48 h, at 10 µM, stronger effect = higher value.
In experiment [3] the target is L-lactate dehydrogenase (Plasmodium falciparum (isolate CDC / Honduras)) (UniProt Q27743). The experiment in a line: PfLDH activity inhibition – cell lysate, 3D7 strain, counter-screen for P. falciparum growth inhibition project (AID 2304).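 Note: 0% = vehicle and 100% = reference inhibitor.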 The settings on record: P. falciparum 3D7 crude extract, LDH APAD/NBT absorbance; at 2 µM; stronger effect = higher value. In general terms: A counterscreen serves to expose hits that act by an unwanted route or on another target.
L-lactate dehydrogenase (Plasmodium falciparum (isolate CDC / Honduras)), sequence (Q27743 whole entry, looked up): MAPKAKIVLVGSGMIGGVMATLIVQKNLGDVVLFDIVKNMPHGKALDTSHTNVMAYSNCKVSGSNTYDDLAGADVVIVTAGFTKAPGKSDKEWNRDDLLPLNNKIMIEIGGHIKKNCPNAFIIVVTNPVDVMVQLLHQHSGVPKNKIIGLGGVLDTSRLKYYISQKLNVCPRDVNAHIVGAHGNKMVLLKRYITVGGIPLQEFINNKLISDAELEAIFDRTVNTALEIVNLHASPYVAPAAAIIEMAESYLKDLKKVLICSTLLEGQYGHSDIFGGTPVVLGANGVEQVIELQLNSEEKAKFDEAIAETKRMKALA

Experiment [4] in a line: inhibition of 3D7 malaria parasite growth – strain 3D7 (AID 2306).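 Note: 0% = DMSO wells and 100% = chloroquine plus artemisinin control wells.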 The settings on record: P. falciparum 3D7 erythrocytic growth, LDH absorbance, 72 h; at 2 µM; stronger effect = higher value.
Experiment [5] deals with Calcium-dependent protein kinase 1 (Plasmodium falciparum (isolate 3D7)) (UniProt P62344). The experiment in a line: PfCDPK1 kinase inhibitors, biochemical, TCAMS library (AID 1159585; cut-off not given, nearly all actives have IC50 up to about 0.98 µM;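 note: inhibitors leave more ATP so luminescence rises with inhibition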). The settings on record: recombinant PfCDPK1, Kinase-Glo ATP depletion luminescence.
Calcium-dependent protein kinase 1 (Plasmodium falciparum (isolate 3D7)), sequence (P62344 whole entry, looked up): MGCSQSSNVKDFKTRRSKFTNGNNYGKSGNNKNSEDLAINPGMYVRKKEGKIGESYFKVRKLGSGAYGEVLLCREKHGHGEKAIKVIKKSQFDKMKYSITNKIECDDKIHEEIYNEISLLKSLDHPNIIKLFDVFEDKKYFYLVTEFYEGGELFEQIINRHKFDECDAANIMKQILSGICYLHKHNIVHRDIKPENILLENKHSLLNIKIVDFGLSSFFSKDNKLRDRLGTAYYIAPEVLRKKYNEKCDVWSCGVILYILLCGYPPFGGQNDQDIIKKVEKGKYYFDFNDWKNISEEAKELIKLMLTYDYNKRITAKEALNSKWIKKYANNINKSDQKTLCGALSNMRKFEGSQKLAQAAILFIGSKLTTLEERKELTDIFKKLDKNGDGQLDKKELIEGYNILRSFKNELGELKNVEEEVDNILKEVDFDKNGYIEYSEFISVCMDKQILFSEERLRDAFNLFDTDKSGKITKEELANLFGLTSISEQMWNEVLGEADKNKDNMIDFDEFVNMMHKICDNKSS
Experiment [6] deals with Plasmodium falciparum protein kinase 6 (PK6, PF3D7_1337100) (UniProt Q8IDW1). The experiment in a line: PfPK6 kinase inhibitors, biochemical, TCAMS library (AID 1159586). The note with it: recombinant PfPK6, Kinase-Glo ATP depletion luminescence. For orientation: Kinase-Glo reads ATP consumption through a luciferase reaction.
Plasmodium falciparum protein kinase 6 (PK6, PF3D7_1337100), sequence (Q8IDW1 1-305): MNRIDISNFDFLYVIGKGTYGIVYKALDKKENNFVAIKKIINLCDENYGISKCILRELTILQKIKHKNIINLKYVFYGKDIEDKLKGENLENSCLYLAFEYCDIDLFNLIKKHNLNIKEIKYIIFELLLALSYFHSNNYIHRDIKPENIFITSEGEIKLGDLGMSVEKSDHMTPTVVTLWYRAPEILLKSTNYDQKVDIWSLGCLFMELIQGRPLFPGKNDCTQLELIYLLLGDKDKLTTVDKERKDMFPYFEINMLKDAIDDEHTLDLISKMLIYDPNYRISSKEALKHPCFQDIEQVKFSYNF
The target in experiment [7] is Protein kinase 7 (PK7), Plasmodium falciparum 3D7 (PF3D7_0213400) (UniProt Q7YTF7). The experiment in a line: inhibition of Plasmodium PK7 catalytic activity – biochemical, TCAMS antimalarial set, Kinase-Glo luminescence (AID 1159587). The settings on record: recombinant PfPK7, Kinase-Glo ATP depletion luminescence.
Protein kinase 7 (PK7), Plasmodium falciparum 3D7 (PF3D7_0213400), sequence (Q7YTF7 1-343): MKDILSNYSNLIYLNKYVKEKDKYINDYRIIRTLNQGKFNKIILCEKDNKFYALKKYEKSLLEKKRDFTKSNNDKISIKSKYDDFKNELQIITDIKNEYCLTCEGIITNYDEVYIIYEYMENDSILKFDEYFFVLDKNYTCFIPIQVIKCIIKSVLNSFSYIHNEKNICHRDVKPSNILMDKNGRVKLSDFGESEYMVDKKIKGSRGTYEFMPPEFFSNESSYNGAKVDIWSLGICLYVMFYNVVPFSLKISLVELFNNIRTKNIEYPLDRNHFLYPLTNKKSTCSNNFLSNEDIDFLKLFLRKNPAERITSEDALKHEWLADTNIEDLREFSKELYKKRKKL
The target of experiment [8] is Calcium-dependent protein kinase 4 (Plasmodium falciparum (isolate 3D7)) (UniProt Q8IBS5). The experiment in a line: PfCDPK4 kinase inhibitors, biochemical, TCAMS library (AID 1159588; cut-off not given, nearly all actives have IC50 up to about 0.91 µM). The settings on record: recombinant PfCDPK4, Kinase-Glo ATP depletion luminescence.
Calcium-dependent protein kinase 4 (Plasmodium falciparum (isolate 3D7)), sequence (Q8IBS5 whole entry, looked up): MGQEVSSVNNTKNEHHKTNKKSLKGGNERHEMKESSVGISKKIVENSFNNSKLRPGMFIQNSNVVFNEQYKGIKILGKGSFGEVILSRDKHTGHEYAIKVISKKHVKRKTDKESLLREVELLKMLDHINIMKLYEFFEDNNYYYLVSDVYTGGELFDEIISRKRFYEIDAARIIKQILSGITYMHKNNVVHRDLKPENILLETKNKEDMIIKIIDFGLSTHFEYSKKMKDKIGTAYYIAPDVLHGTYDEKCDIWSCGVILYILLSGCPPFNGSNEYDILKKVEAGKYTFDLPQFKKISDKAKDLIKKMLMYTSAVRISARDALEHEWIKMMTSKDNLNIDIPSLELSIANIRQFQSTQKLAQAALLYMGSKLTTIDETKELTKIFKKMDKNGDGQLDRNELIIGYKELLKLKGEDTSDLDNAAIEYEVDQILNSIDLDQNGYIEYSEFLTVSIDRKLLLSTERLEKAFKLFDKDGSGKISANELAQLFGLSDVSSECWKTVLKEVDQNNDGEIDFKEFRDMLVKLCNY

Values joined by “and” are separate entries in the source; they are usually repeats but may differ in a detail not shown here. Equal values may be shown once. For some assays here: Measured potencies and affinities stand elsewhere. The source holds several records for some structures; these can differ, active in one and inactive in another. Active and inactive are the calls of the source. Unless noted, the rule behind the calls is not given here.

The term inhibition denotes the relative decrease from the control value, in per cent. For `O=C(Cc1c(-c2ccccc2)[nH]c2ccccc12)NC1CCC(CN2CCC(c3c[nH]c4ccccc34)CC2)CC1` (stereo unspecified), the growth inhibition in experiment [1] is 75% (active); in experiment [4], 103% (active). The inhibition in experiment [2] is 31% (inactive); in experiment [3], 1% (inactive). The result in experiment [5], in experiment [6], in experiment [7] and in experiment [8] was inactive.
With `CNCCCN(C)C(=O)Oc1c(Br)c(C)nc(C)c1-c1ccc(Oc2ccc(OC(F)(F)F)cc2)cc1`, the growth inhibition in experiment [1] and in experiment [4] was 96% (active) each time. Further, the inhibition in experiment [2] was 17% (inactive); in experiment [3], 3% (inactive). Further, the outcome in experiment [5], in experiment [6], in experiment [7] and in experiment [8] was inactive.
As to `COc1cccc(CN2CCC(CCOC(c3ccccc3)c3ccccc3)CC2)c1O`, the figures for the growth inhibition in experiment [1] and in experiment [4] were 99% (active) and 97% (active), respectively. Besides, the inhibition in experiment [2] is 33% (inactive); in experiment [3], 3% (inactive). In addition, the outcome in experiment [5], in experiment [6], in experiment [7] and in experiment [8] was inactive.
As for `O=C(/C=C/c1ccc(Cl)c(Cl)c1)NC1[C@@H]2CC[C@H]1CC(CN1CCC(c3c[nH]c4ccccc34)CC1)C2` (stereo partly specified), the growth inhibition in experiment [1] and in experiment [4] was 100% (active) each time. Besides, the inhibition in experiment [2] was 31% (inactive); in experiment [3] it was -2% (inactive). In addition, the result in experiment [5], in experiment [6], in experiment [7] and in experiment [8] was inactive.
Regarding `CCCCCCCn1c(=O)c(C(=O)Nc2c(C)cccc2C)c(O)c2ccccc21`, the growth inhibition in experiment [1] is 42% (inactive); in experiment [4], 90% (active). Also, the inhibition was 6% (inactive) in experiment [2] and -2% (inactive) in experiment [3]. For the same molecule, the outcome in experiment [5], in experiment [6], in experiment [7] and in experiment [8] was inactive.
In the case of `CC(Cc1ccc(Oc2ccc(Cl)cc2)cc1)NCC(O)c1cccc(Cl)c1` (stereo unspecified), the values for the growth inhibition in experiment [1] and in experiment [4] were 98% (active) and 99% (active), respectively. The inhibition in experiment [2] is 3% (inactive); in experiment [3], -2% (inactive). In addition, the result in experiment [5], in experiment [6], in experiment [7] and in experiment [8] was inactive.
Turning to `O=C(c1cccs1)N(Cc1cccc(-c2ccc(CNC3CCCC3)cc2)c1)C1CCN(Cc2ccccc2)CC1`, the growth inhibition in experiment [1] was 74% (active); in experiment [4], 90% (active). Further, the inhibition in experiment [2] was 20% (inactive); in experiment [3], 0% (inactive). Also, the outcome in experiment [5], in experiment [6], in experiment [7] and in experiment [8] was inactive.
For the molecule `O=C(NC1CCC(CN2CCC(c3c[nH]c4ccccc34)CC2)CC1)c1cn(Cc2ccccc2)c2ccccc12` (stereo unspecified), the growth inhibition in experiment [1] is 48% (inactive); in experiment [4] it was 91% (active). The figures for the inhibition in experiment [2] and in experiment [3] were 84% (active) and -3% (inactive), respectively. Besides, the outcome in experiment [5], in experiment [6], in experiment [7] and in experiment [8] was inactive.
For the molecule `Cc1nc(-c2ccc(-c3ccc(C(=O)Nc4ccc5c(c4)C4(CCNCC4)CO5)cc3)c(C)c2)no1`, the values for the growth inhibition in experiment [1] and in experiment [4] were 15% (inactive) and 90% (active), respectively. The inhibition is 37% (inactive) in experiment [2] and -3% (inactive) in experiment [3]. Besides, the result in experiment [5], in experiment [6], in experiment [7] and in experiment [8] was inactive.
`Cc1cc(CN2CCN(CCOC(c3ccccc3)c3ccccc3)CC2)ccc1O`: the growth inhibition in experiment [1] was 96% (active); in experiment [4] it was 97% (active). The inhibition was 9% (inactive) in experiment [2] and -1% (inactive) in experiment [3]. Also, the result in experiment [5], in experiment [6], in experiment [7] and in experiment [8] was inactive.
For `Oc1ccc(CN2CCN(CCOC(c3ccccc3)c3ccc(Cl)cc3)CC2)cc1Cl` (stereo unspecified), the growth inhibition in experiment [1] is 97% (active); in experiment [4], 98% (active). Besides, the inhibition in experiment [2] is 11% (inactive); in experiment [3] it was -3% (inactive). For the same molecule, the result in experiment [5], in experiment [6], in experiment [7] and in experiment [8] was inactive.
For the molecule `Cc1ccccc1C1=CCN(CCCN2c3ccccc3Sc3ccc(Cl)cc32)CC1`, the results for the growth inhibition in experiment [1] and in experiment [4] were 30% (inactive) and 90% (active), respectively. In addition, the inhibition was 14% (inactive) in experiment [2] and 5% (inactive) in experiment [3]. Further, the result in experiment [5], in experiment [6], in experiment [7] and in experiment [8] was inactive.
As to `Clc1ccc2nccc(N3CCC(CN4CCC(c5c[nH]c6ccccc56)CC4)CC3)c2c1`, the growth inhibition in experiment [1] was 81% (active); in experiment [4] it was 101% (active). In addition, the inhibition in experiment [2] was 46% (inactive); in experiment [3] it was 4% (inactive). The result in experiment [5], in experiment [6], in experiment [7] and in experiment [8] was inactive.
For the molecule `Cc1c(C)c2c(c(C)c1O)CC[C@](C)(C(=O)NC1CCC(CN3CCC(c4c[nH]c5ccccc45)CC3)CC1)O2` (stereo partly specified), the growth inhibition is 98% (active) and 48% (inactive) in experiment [1]; 96% (active) and 85% (active) in experiment [4]. The inhibition was 24% (inactive) and 27% (inactive) in experiment [2]; -2% (inactive) and 1% (inactive) in experiment [3]. The outcome in experiment [5], in experiment [6], in experiment [7] and in experiment [8] was inactive.
With `CCC(C)CN1CCC(N(C)c2cc(NC(=O)c3ccc(F)cc3)ccn2)CC1` (stereo unspecified), the growth inhibition is 32% (inactive) in experiment [1] and 93% (active) in experiment [4]. Besides, the inhibition in experiment [2] is 4% (inactive); in experiment [3], -5% (inactive). Besides, the outcome in experiment [5], in experiment [6], in experiment [7] and in experiment [8] was inactive.
As to `O=C(c1cc(C(=O)NCc2ccc(Cl)cc2)c(=O)n(Cc2ccc(Cl)cc2)c1)c1cc(Cl)ccc1O`, the growth inhibition in experiment [1] is 4% (inactive); in experiment [4], 80% (active). For the same molecule, the inhibition was 6% (inactive) in experiment [2] and -1% (inactive) in experiment [3]. The result in experiment [5], in experiment [6], in experiment [7] and in experiment [8] was inactive.
`CC1=CC(=O)[C@@H](O)[C@]2(C)[C@H]3[C@@]4(O)OC[C@@]35[C@@H](C[C@@H]12)OC(=O)C[C@H]5[C@@H](C)[C@H]4O`: the results for the growth inhibition in experiment [1] and in experiment [4] were 98% (active) and 99% (active), respectively. Also, the results for the inhibition in experiment [2] and in experiment [3] were 38% (inactive) and 4% (inactive), respectively. Besides, the result in experiment [5], in experiment [6], in experiment [7] and in experiment [8] was inactive.
As for `CC(C)CNCc1cccc(-c2ccc(CN(C(=O)NC3CCCCC3)C3CCN(Cc4ccccc4)CC3)cc2)c1`, the growth inhibition in experiment [1] was 51% (active); in experiment [4] it was 97% (active). Moreover, the inhibition was 27% (inactive) in experiment [2] and -2% (inactive) in experiment [3]. The outcome in experiment [5], in experiment [6], in experiment [7] and in experiment [8] was inactive.
For the molecule `Cc1ccc(-n2nc(C)c3c2NC(=O)CSC3c2ccsc2)cc1` (stereo unspecified), the growth inhibition in experiment [1] is 11% (inactive); in experiment [4], 97% (active). Besides, the inhibition was -14% (inactive) in experiment [2] and 2% (inactive) in experiment [3]. The outcome in experiment [5], in experiment [6], in experiment [7] and in experiment [8] was inactive.
Turning to `COc1cccc(C2(NC[C@@H](O)[C@H](Cc3ccccc3)NC(=O)c3ccccc3)CCCCC2)c1`, the figures for the growth inhibition in experiment [1] and in experiment [4] were 67% (active) and 97% (active), respectively. In addition, the inhibition is 14% (inactive) in experiment [2] and -2% (inactive) in experiment [3]. Further, the result in experiment [5], in experiment [6], in experiment [7] and in experiment [8] was inactive.
Turning to `Cc1ccc(/C=C/C(=O)NC2CCC(CN3CCC(c4c[nH]c5ccccc45)CC3)CC2)cc1C` (stereo unspecified), the growth inhibition in experiment [1] is 71% (active) and 91% (active); in experiment [4] it was 100% (active) and 101% (active). The inhibition in experiment [2] is 23% (inactive) and 38% (inactive); in experiment [3], 8% (inactive) and 4% (inactive). Besides, the result in experiment [5], in experiment [6], in experiment [7] and in experiment [8] was inactive.
Take `COc1ccc(F)cc1-c1csc(N(c2ccc(F)cc2)C2CCNCC2)n1`: the growth inhibition was -3% (inactive) in experiment [1] and 94% (active) in experiment [4]. Also, the results for the inhibition in experiment [2] and in experiment [3] were 15% (inactive) and -1% (inactive), respectively. For the same molecule, the outcome in experiment [5], in experiment [6], in experiment [7] and in experiment [8] was inactive.

(Values after PubChem BioAssay.)
